# Results taken from paper PMC4336329 (PLoS ONE, 2015).
# The campaign covered roughly 310,000 compounds. About 14,000 (4.5%) showed an effect of 50% or more. The effect is printed as a negative number. What follows is part of a selection rich in strong results, with near analogues and random picks from the rest.
# Target: human ether-à-go-go-related gene (hERG) potassium channel (human, UniProt Q12809)
# Assay: primary screen, population patch clamp on CHO cells stably expressing hERG; higher = less effect of the substance
# 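Further: peak tail current of the secondary pulse compared with the same well before compound.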
# human ether-à-go-go-related gene (hERG) potassium channel, sequence (Q12809 whole entry, looked up): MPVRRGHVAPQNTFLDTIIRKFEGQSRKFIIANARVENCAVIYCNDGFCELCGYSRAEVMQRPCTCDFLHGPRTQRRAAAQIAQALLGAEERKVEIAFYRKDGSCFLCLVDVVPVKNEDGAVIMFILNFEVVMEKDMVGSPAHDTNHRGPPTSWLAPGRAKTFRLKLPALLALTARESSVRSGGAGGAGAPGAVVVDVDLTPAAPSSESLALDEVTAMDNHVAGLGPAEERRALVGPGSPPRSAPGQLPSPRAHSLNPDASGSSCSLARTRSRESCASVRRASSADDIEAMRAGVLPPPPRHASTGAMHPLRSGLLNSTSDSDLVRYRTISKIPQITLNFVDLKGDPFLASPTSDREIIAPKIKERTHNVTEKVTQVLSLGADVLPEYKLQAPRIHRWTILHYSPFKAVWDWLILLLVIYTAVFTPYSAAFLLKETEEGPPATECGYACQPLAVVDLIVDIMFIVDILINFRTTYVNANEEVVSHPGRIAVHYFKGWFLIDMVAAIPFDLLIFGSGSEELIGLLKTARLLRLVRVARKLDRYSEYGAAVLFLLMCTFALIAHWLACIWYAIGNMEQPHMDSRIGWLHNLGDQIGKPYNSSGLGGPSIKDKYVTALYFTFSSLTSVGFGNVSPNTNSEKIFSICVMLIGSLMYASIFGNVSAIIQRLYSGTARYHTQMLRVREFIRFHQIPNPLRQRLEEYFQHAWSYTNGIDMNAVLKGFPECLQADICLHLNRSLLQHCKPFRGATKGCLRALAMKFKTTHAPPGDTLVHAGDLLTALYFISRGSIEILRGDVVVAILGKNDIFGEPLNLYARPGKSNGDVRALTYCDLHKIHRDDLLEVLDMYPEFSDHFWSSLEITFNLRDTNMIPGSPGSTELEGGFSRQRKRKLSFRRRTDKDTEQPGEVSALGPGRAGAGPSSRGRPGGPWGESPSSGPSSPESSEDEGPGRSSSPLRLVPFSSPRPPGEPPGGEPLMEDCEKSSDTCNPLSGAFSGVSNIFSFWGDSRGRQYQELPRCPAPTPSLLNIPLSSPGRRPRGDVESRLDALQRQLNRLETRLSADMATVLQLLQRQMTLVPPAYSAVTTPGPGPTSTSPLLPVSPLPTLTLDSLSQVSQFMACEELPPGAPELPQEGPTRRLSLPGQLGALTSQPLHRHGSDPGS
row,SMILES,"hERG current change (%, negative = inhibition) at 10uM"
1,Cc1nc2ccccc2c2c1CC(C(C)(Cl)Br)O2 (centres unmarked),-61.6%
2,CCN1CCN(C(=O)c2ccc(COc3ccc(Cl)cc3)o2)CC1,-52.5%
3,CC(=O)c1ccc(N2CCN(C(=O)c3ccc(NC4=NC5CS(=O)(=O)CC5S4)cc3)CC2)cc1 (centres unmarked),-1.77%
4,CCOC(=O)c1c(NC(=O)Nc2ccc(F)cc2)sc2c1CCN(C)C2,-26%
5,O=C(NC1CC2CCCC(C1)N2CC(=O)N1CCCc2ccccc21)C1CCCCC1 (centres unmarked),-70.6%
6,CC(SC#N)C(=O)C12CC3CC(CC(C3)C1)C2 (centres unmarked),-8.99%
7,CC(C)CCCN1CCN=C1Nc1ccccc1,-3.11%
8,COc1ccc(C2C(C#N)=C(N)Oc3n[nH]c(C)c32)cc1CN1CCN(c2ccc(F)cc2)CC1 (centres unmarked),-65.6%
9,COc1cccc(OCc2cc(C(=O)NC(C)c3cnn(C)c3C)no2)c1 (centres unmarked),-2.65%
10,CS(=O)(=O)Nc1nc2n(n1)C(c1ccc(F)cc1)CC(c1ccccc1)N2 (centres unmarked),-4.13%
11,CCC1CCCCN1c1nc(-c2ccncc2)nc2ccccc12 (centres unmarked),-42.5%
12,O=C(Nc1ccccn1)C1(c2cccs2)CCOCC1,8.48%
13,O=C(Cn1nnc(-c2ccccc2)n1)NNC(=O)c1ccc(Br)cc1,17.6%
14,CCn1c(=O)c(=O)n(CC)c2cc(S(=O)(=O)Nc3ccc(C)cc3)ccc21,7.02%
15,CCCCNC(=O)CN1CCN(Cc2ccc3cc(OC)ccc3c2)CC1.O=C(O)C(=O)O,-69%
16,CNCc1ccc(OCc2ccccc2)c(OC)c1,0.71%
17,Cc1nnc(NC(=O)CCSc2ccccc2)s1,1.73%
18,CCOC(=O)C(C)CC(C)C(=O)N1CCOCCN(C(=O)C(C)CC(C)C(=O)OCC)CCOCC1 (centres unmarked),-9.48%
19,CCCc1oc(C(=O)O)cc1CN.Cl,5.96%
20,O=C(O)c1cccc2c1/C(=N/Nc1ccc([N+](=O)[O-])cc1[N+](=O)[O-])c1ccccc1-2,19.7%
21,O=C(Nc1nc(N2C(=O)c3ccccc3C2=O)n(-c2ccccc2)n1)c1ccc(Cl)cc1,-7.9%
22,N=c1c(C(=O)NCc2ccc(F)cc2)cc2c(=O)n3ccccc3nc2n1CCCN1CCOCC1,-83%
23,O=C(CN1CCOc2ccccc21)N1CCC(Cc2ccccc2)CC1,-26.3%

row,SMILES,"hERG current change (%, negative = inhibition) at 10uM"
1,Cc1cc(/C=C2\Cc3ccccc3C2=O)c(C)n1-c1ccccc1,1.62%
2,Cc1cc(C)cc(NC(=S)N2CCN(c3ccccn3)CC2)c1,-1.07%
3,Cc1ccc(CSCCNC(=O)c2ccc(Cl)c(S(=O)(=O)N3CCOCC3)c2)cc1,-40.5%
4,CC(C)(C)n1cnc2cc(NCc3cccs3)ccc21,-28.2%
5,COCCN1Cc2cccc(C(=O)Nc3ccc(S(=O)(=O)N4CCCCC4)cc3)c2C1=O,-4.49%
6,CCOc1cc(C#N)ccc1OCC(=O)N1CCc2ccccc2C1,-40.7%
7,Cc1ccc(OCC(=O)N/N=C\c2cccn2C)c([N+](=O)[O-])c1,-8.65%
8,O=C(N/N=C/c1cccc(Oc2ccc([N+](=O)[O-])cc2[N+](=O)[O-])c1)c1cncc(Br)c1,-32.1%
9,CC(C)(C)C(=O)Nc1nc2c(s1)CN(Cc1ccccc1)CC2,14.2%
10,CCN(CC)CCn1c(NCc2ccc(OC)cc2)nc2ccccc21,-65.5%
11,CN(CC(=O)N1CCCCCC1)S(=O)(=O)c1ccc(Br)s1,-9.92%
12,O=C(NCc1ccco1)C1CCN(c2ccc(S(=O)(=O)N3CCOCC3)cc2[N+](=O)[O-])CC1,-70%
13,O=C(Nc1ccc(F)cc1)N1CCN(C/C=C/c2ccccc2)CC1,-68.6%
14,CS(=O)(=O)N(Cc1ccc(C(=O)NN=C2CCCCCC2)cc1)c1ccccc1,-7.08%
15,C/C(=N\Nc1ccc([N+](=O)[O-])cc1)c1ccc(N2CCOCC2)cc1,4.46%
16,O=C(C1=C(O)C(=O)N(CC2CCCO2)C1c1ccc(Cl)cc1Cl)c1ccco1 (centres unmarked),18.5%
17,CCOC(=O)N1CCN(CC(O)COC(CC)c2ccccc2)CC1.Cl (centres unmarked),-19.6%
18,COc1cc([N+](=O)[O-])ccc1NC(=O)COC(=O)CCOc1ccc(C)cc1,-11.2%
19,CCc1cc(C(=O)N(C)CC(=O)Nc2c(Cl)cccc2Cl)sc1C,-2.89%
20,O=C(CSc1cccc2cccc(Cl)c12)OCC(=O)N1CCN(C(=O)c2ccco2)CC1,-69.2%
21,COCCCn1c(C)nnc1SCC(=O)NNC(=O)COc1ccc(Cl)cc1,22.6%
22,CCC1CCCN1Cn1cnc2c([nH]c3ccc(OC)cc32)c1=O (centres unmarked),-62.6%
23,Cc1ccc(CNc2ncc(-c3ccc4c(c3)OCO4)n2C)cc1.O=C(O)C(=O)O,-59%

row,SMILES,"hERG current change (%, negative = inhibition) at 10uM"
1,Cc1cccc(N(CC(O)CON=C2c3ccccc3-c3ccccc32)S(C)(=O)=O)c1 (centres unmarked),15.1%
2,COc1ccc(NC(=O)CO/N=C2/CCCc3nonc32)c(OC)c1,11.1%
3,OC1CCCN(CC(O)COC(c2ccccc2)c2ccccc2)C1 (centres unmarked),-18%
4,Cc1cccn2c(=O)c3cc(C(=O)NC4CCCCC4C)n(C)c3nc12 (centres unmarked),13.7%
5,CC1CCCN(CC(O)COCc2ccccc2)C1.Cl (centres unmarked),-1.07%
6,CCN(CC)CCn1c2c(c(SCC(=O)Nc3cc(C)cc(C)c3)nc1=O)CCC2,-62.1%
7,CCn1cc(S(=O)(=O)Nc2cc(C)ccc2F)cn1,3.63%
8,O=[N+]([O-])c1ccc(Cc2nnc(-c3ccccc3Cl)o2)cc1,-15.5%
9,CCOC(=O)c1c(C)nn(-c2ccc(NC(=O)c3cccs3)cc2)c1C,16.8%
10,CC[N+](C)(C)CCN(Cc1ccc(Cl)cc1)c1ccccn1.[Br-],-68.6%
11,COc1ccc(CC(=O)Nc2cc(C)ccn2)cc1,6.87%
12,COc1ccc(CCn2c(N)c(C#N)c3nc4ccccc4nc32)cc1OC,4.14%
13,COc1ccc(COC(=O)C2CCN(S(=O)(=O)c3ccc(C)cc3)CC2)cc1,-7.61%
14,CSc1cccc(NC(=O)/C=C/c2ccc(Cl)cc2)c1,-4.08%
15,CCN1C(=O)/C(=C/N(C)c2ccccc2)OC1=S,-8.25%
16,Cc1ccc(S(=O)(=O)N(C)C)cc1NC(=O)C1CCCC1,2.05%
17,COc1ccc(OCC(=O)N2CCN(C(=O)c3ccc(F)cc3)CC2)cc1,-20.2%
18,CCCn1c(SCC(=O)NC2CC2)nnc1-c1ccccn1,-2.29%
19,CCN(CC(=O)N1CCCCC1)S(=O)(=O)c1ccccc1,-7.12%
20,O=C(c1ccc(F)cc1)N1CCC(c2ccccc2)C1 (centres unmarked),2.75%
21,O=C(Cn1c(=O)n(CC2CCCO2)c(=O)c2ccccc21)N1CCN(c2ccccc2)CC1 (centres unmarked),-21.8%
22,Cc1ccc(C(C)C)cc1OCCOCCN1CCCC1,-38.9%
23,Cc1cccc2cc(CN(CCCN(C)C)C(=S)NCCc3ccccc3)c(=O)[nH]c12,-72%

row,SMILES,"hERG current change (%, negative = inhibition) at 10uM"
1,Br.C=CCn1c(=N)n(CC(=O)c2ccc(OC)cc2)c2ccccc21,-43.7%
2,Cl.NC1C=CC=C(C(=O)O)C1 (centres unmarked),3.23%
3,CCCCCCn1c(SCCCC)nc2c1c(=O)[nH]c(=O)n2C,1.97%
4,Cc1nccn1CC(O)COC1CCCCC1 (centres unmarked),13%
5,COc1ccc(C(=O)NC(=S)Nc2nc(C)cc(C)n2)cc1Br,23.1%
6,COc1cc2c(cc1OC)-c1c3c(cc4c1[C@@H](C2)N(C)CC4)OCO3,-31.7%
7,COc1ccc(C2CC(c3ccc(F)cc3)Nc3nc(N)nn32)cc1 (centres unmarked),-27%
8,CS(=O)(=O)c1ccc(C(=O)NCc2ccccc2F)cc1,6.24%
9,Cc1ccc(NC(=O)c2cccc3c2-c2ccccc2C3=O)cc1C,-9.58%
10,O=C(Cc1ccccc1)N1CCN(C(=O)c2ccc([N+](=O)[O-])cc2)CC1,-51%
11,O=C(NC(=S)N1CCN(c2ccc([N+](=O)[O-])cc2)CC1)c1ccccc1F,-25.8%
12,Fc1ccccc1CSc1nnc2ccc(-c3ccncc3)nn12,-43.1%
13,Cc1ccc(NC(=O)CSc2nnc(CNC(=O)c3cccs3)o2)c(C)c1,6.79%
14,COc1cc(NC(=O)COC(=O)c2ccccc2SCC(=O)N2CCCC2)cc(OC)c1,-25.7%
15,C=CCN(c1ccccc1)S(=O)(=O)c1cccc(C(=O)O)c1,16%
16,Cc1ccc(Sc2c(C)nn(C(=O)C3CC3)c2C)cc1,11.6%
17,Cc1cccnc1NC(=O)CNC(=O)C12CC3CC(CC(Cl)(C3)C1)C2,13%
18,CCCCN1C(=O)C(=O)N(CC(=O)N2CCc3ccccc32)C1=O,5.05%
19,O=C(CN1CCN(Cc2ccc3c(c2)OCO3)CC1)Nc1ccc(F)cc1,-81.7%
20,O=[N+]([O-])c1cccc(CSC2=NCCN2S(=O)(=O)c2ccccc2)c1,-6.78%
